Compounds without any hit were thinned out: in the full panel of roughly 83,000, 20% have a hit.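 Values shown are percent growth following 48 h exposure of cells in 96-well plates to a single concentration of compound; below 10 was considered active.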 Values without a mark were called inactive. Active and inactive are the calls of the source.

The assay concerns MCF7 breast. Kind of assay: NCI-60 one-dose screen, 48 h (100 = growth as untreated, 0 = no growth, -100 = all killed). The settings on record: 10 µM unless noted. Here is the method:
Growth inhibition of the MCF7 human tumor cell line is measured as a screen for anti-cancer activity. Cells are grown in 96 well plates and exposed to the test compound for 48 hours. Compounds are tested at a single concentration, which is 10^-5 M for most compounds. The reported endpoint is percent growth (GI% or GIPRCNT), where numbers from 0 - 100% represent growth inhibition, and numbers from -100% - 0 represent cell death. For example, a value of 40 represents 60% growth inhibition. A value of 0 means no net growth occurred over the course of the experiment. A value of -40 indicates 40% of cells at the beginning of the experiment died by the end of the experiment. A value of -100 means all cells are dead at the end of the experiment.
NCI-60 Human Tumor Cell Lines Screen was performed using the standard one-dose NCI protocol, which is described in more detail at https://dtp.cancer.gov/discovery_development/nci-60/default.htm.
Compounds with GIPRCNT values below 10 were considered active. Activity score was based on GIPRCNT using the following formula: […]
Score is 0 for GIPRCNT values of 100 or above, 50 for GIPRCNT values of 0, and 100 for GIPRCNT values of -100.
Regarding `CC(C)(C)c1ccc(/C=C/C(=O)Nc2ccc(O)cc2)cc1`, the growth was 60.9%.
To `O=C1/C(=C/c2ccc(F)cc2)C=C(c2ccccc2)N1CCc1ccccc1` belongs 50.4%; to `COc1cccc(/C=C/C(=O)c2c(C)nc3ccccc3c2/C=C/c2ccc(C)cc2)c1OC`, 13.8%; to `Cc1cc[c-]cc1.Fc1c[c-]c(-c2ccccn2)c(F)c1.[Pt+2].c1ccc(P(C[PH+](c2ccccc2)c2ccccc2)c2ccccc2)cc1`, 6.01% (active).
To `CCN(CC)c1nc(SCC(=O)Nc2nc3ccc(C)cc3s2)nc(-c2ccccc2)c1C#N` belongs 85.1%; to `Cc1cc(NCCCCNc2ccnc3cc(Cl)ccc23)nc(Nc2ccc(C(=O)N3CCCC3)cc2)n1`, 12.7%.
`O=[N+]([O-])c1ccc(OCCO)cc1`: the growth was 94.3%.
Under `COc1cc(/C=C/C(=O)c2c(C)nc3ccccc3c2/C=C/c2ccc(C)cc2)cc(OC)c1OC` stands 17.1%.
Under `O=C1CCC2=C3C4CCCCC4C(=O)C4CCCC(OC2C1)C34` (stereo not given) stands 12.8%; under `COc1ccc(-c2nc(SC(C)C)nc(NNC(N)=S)c2C#N)cc1`, 30.7%; under `COc1ccc2c(c1)[nH]c(=O)c1c3cccnc3cn21`, 20.5%.
Under `Cc1ccc2nc3ccccc3c(NCc3ccccc3)c2c1` stands 11.2%.
As to `O=c1[nH]c2ccccc2n1C1CCN(CCOc2ccccc2)CC1`, the growth is 81.3%.
Under `NC[C@H](O)c1ccc(O)c(O)c1` stands 110%.
To `O=C(NCCCNc1cc(-c2cn(-c3ccccc3)nc2-c2cccc(O)c2)ccn1)c1ccccc1` belongs 23%; to `Cc1ccc(-c2cc(-c3ccccc3C)[nH]c(=O)c2C#N)s1`, 89%; to `O=Cc1ccc(O)c2ncccc12`, 7.29% (active).
To `CCCc1cc2c(=O)c(C(=O)OC)c[nH]c2cc1N(CC)CC` belongs 80.2%.
As to `COC(=O)[C@]12CC[C@@H](C)[C@H](C)[C@@H]1C1=CC[C@@H]3[C@@]4(C)C(C=O)=C[C@@](C)(COC(C)=O)[C@@H]4C(=O)C[C@@]3(C)[C@]1(C)CC2`, the growth was 22.7%.
To `CC(=O)N1C(=S)NC(=O)C1Cn1c(-c2ccccc2)nc2ccccc21` (stereo not given) belongs 88.7%; to `O=C(CCc1nnc(CN(c2ccccc2)c2ccccc2)o1)c1nc2ccccc2[nH]1`, 76%.
Under `Cc1ccc(/C=C2\C(=O)N(C)c3ccc(S(=O)(=O)Nc4ccc(C(C)(C)C)cc4)cc32)s1` stands 54.6%; under `C#CCOc1nc(C)cc(C)c1C#N`, 95.5%.
Under `CC(CCc1ccc(Cl)c(Cl)c1)NCc1ccc(C(C)(C)C)cc1` (stereo not given) stands 80.8%; under `CS(=O)c1cccc(-c2ccc3nc(N)n(-c4ccc(C(F)(F)F)cc4)c(=O)c3c2)c1` (stereo not given), 104%; under `OC(COc1ccccc1Cl)COc1ccccc1Cl`, 94.8%.
As for `Cn1c(I)c(C#C[Si](C)(C)C)c(=O)n(C(=O)c2ccccc2)c1=O`, the growth is -18.9% (active).
In the case of `Cc1cccc(Cc2cnc(NC(=O)/C=C/c3ccco3)s2)c1`, the growth was 14.9%.
To `Cc1ccc2c(c1)Sc1c(ccc3ccccc13)N2` belongs 56.5%.
To `CNC(=O)NCC1OC(n2cnc3c(NC(=O)Nc4ccccc4)ncnc32)C(O[Si](C)(C)C(C)(C)C)C1CC(=O)N(C)OC` (stereo not given) belongs 3.29% (active); to `O=c1c2c3c(sc2n2c(-c4cc(-c5ccccc5)nn4-c4ccccc4)nnc2n1Cc1ccccc1)CCCC3`, 68.3%; to `COc1ccc(C2c3ccc4ccccc4c3Oc3nc(C)[nH]c(=O)c32)cc1` (stereo not given), 96.1%.
`COc1ccc(NC(=O)CSc2nc(C)c(C(C)=O)n2-c2ccc([N+](=O)[O-])cc2)cc1`: the growth was 93.9%.
To `COc1ccc(S(=O)(=O)NCCNc2nccc(-c3c(-c4cccc(F)c4)nc4sccn34)n2)cc1` belongs 17.1%; to `COc1ccc2c(c1)CCCN2c1c2ccccc2nc2ccccc12`, 20.8%.
To `CC(=O)C(C)Cc1cc2c(cc1C)C(C)(C)CCC2(C)C` (stereo not given) belongs 91.8%.
To `CCn1c(C)nc2cc(C(N)=O)ccc21` belongs 91.5%; to `N=C1CCC(=N)c2c1c(O)c1ccccc1c2O`, 138%; to `CCc1ccccc1-n1c(N)c(C#N)c(-c2ccc(N(C)C)cc2)c(C#N)c1=O`, 94.9%.
For `NNC(=O)c1nc(N)n(-c2ccc(S(N)(=O)=O)cc2)n1`, the growth was 102%.

(Values after PubChem BioAssay (NCI).)
